# According to PubChem BioAssay (EPA / NIEHS):
# Results filed as inconclusive are left out. Calls of active or inactive are those of the source. The calls were made as follows: active = hit-call score of the fitted dose curve at least 0.9, where 1 is the maximum; inconclusive = response in the unintended direction; inactive = score below 0.9.
# Target: Retinoic acid receptor RXR-alpha (Homo sapiens) (UniProt P19793)
# Experiment: ATG_RXRa_TRANS: Attagene TRANS-FACTORIAL HepG2 Assay for human Retinoid X Receptor alpha (RXRa) (AID 2283012)
# Experimental: ATG_TRANS is a cell-based, multiplexed-readout assay that uses HepG2, a human liver cell line, with measurements taken at 24 hours after chemical dosing in a 24-well plate.ATG_RXRa_TRANS is one of 30 assay component(s) measured or calculated from the ATG_TRANS assay. It is designed to make measurements of mRNA induction, a form of inducible reporter, as detected with fluorescence intensity signals by Reverse transcription polymerase chain reaction (RT-PCR) and Capillary electrophoresis technology.Data from the assay component ATG_RXRa_TRANS was analyzed into 1 assay endpoint. This assay endpoint, ATG_RXRa_TRANS, was analyzed in the positive analysis fitting direction relative to DMSO as the negative control and baseline of activity. Using a type of inducible reporter, measures of mRNA for gain-of-signal activity can be used to understand the reporter gene at the transcription factor-level as they relate to the gene RXRA. Furthermore, this assay endpoint can be referred to as a primary readout, because this assay has produced multiple assay endpoints where this one serves a reporter gene function. To generalize the intended target to other relatable targets, this assay endpoint is annotated to the nuclear receptor intended target family, where the subfamily is non-steroidal.
# Human liver HepG2 cells are transiently transfected with multiple reporter transcription units (MRTUs) in 6-well plates using FuGene 6 reagent (Roche; 3 ml FuGene/1 mg DNA). The MRTU constructs are regulated by a cis-regulating element (promoter). […] A major difference between the CIS and TRANS system is that in CIS activities of endogenous TFs are measured, whereas the TRANS assay evaluates changes in activities of exogenous, chimeric NR-Gal4 proteins. […] At the end of 24 hour incubation, total RNA was isolated using TriZol reagent (Invitrogen). The isolated RNA is then reverse-transcribed using oligo(dT) primer and Mo-MLV reverse transcriptase (Invitrogen) with DNAse I (Ambion) treatment for 30 min. The one-tenth of the produced cDNA was amplified by PCR using Taq DNA polymerase (Invitrogen) and two reporter sequence-specific primers. The PCR products were fluorescently labeled by primer extension with 6-arboxyfluorescein (6-FAM) 5'-labeled reporter sequence-specific primer (2 min at 95 C, 20 s at 68 C and 10 min at 72 C) and these products were digested with 5U of HpaI (New England Biolabs) for 2h at 37 C. The fragments were purified using Qiaquick PCR columns (Qiagen), analyzed on an ABI 3130xL genetic analyzer (Applied Biosystems) with peak positions identified by using a set of X-rhodamine (ROX)-labeled MapMarker1000 molecular weight standards (BioVentures). The raw capillary electrophoresis data was processed using Attagraph software (Attagene).
# Sequence of Retinoic acid receptor RXR-alpha (Homo sapiens) (P19793 whole entry, looked up): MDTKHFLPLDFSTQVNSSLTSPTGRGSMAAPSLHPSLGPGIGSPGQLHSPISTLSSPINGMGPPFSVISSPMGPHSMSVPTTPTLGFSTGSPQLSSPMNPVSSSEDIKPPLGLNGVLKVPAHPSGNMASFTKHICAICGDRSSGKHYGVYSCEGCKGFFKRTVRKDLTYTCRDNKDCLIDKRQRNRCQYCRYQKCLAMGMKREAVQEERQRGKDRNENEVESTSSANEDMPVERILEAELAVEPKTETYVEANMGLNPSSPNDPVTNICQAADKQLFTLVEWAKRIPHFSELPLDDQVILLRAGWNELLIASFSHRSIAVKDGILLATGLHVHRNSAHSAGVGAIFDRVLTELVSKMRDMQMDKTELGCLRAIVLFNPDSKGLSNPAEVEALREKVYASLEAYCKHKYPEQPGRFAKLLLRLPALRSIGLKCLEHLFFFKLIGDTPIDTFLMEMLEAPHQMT
Structure (SMILES),outcome,AC50
CC(C)C(=O)OCC=Cc1ccccc1,inactive,–
CC/C(=C(\c1ccccc1)c1ccc(OCCN(C)C)cc1)c1ccccc1,inactive,–
C=CCOC(=O)/C=C\C(=O)OCC=C,inactive,–
CC(C)C(=O)c1ccccc1,inactive,–
CCC(C)(C)c1cc(O)c(C(C)(C)CC)cc1O,inactive,–
NC(=O)c1c(Cl)cccc1Cl,inactive,–
CCCCCc1cccc(=O)o1,inactive,–
CCC=C(C)C=O,inactive,–
NC(=O)c1cccnc1,inactive,–
O=C(C=Cc1ccccc1)OCCCc1ccccc1,inactive,–
CC(O)CN (stereo not given),inactive,–
Nc1ccn([C@H]2CC[C@@H](CO)O2)c(=O)n1,inactive,–
CCCCC1CCCCC(=O)O1 (stereo not given),inactive,–
O=S(=O)(O)CCCN1CCOCC1,inactive,–
CCOc1ccc(NC(C)=O)cc1,inactive,–
C=CC(C)(CCC=C(C)C)OC(=O)CC (stereo not given),inactive,–
CC(=O)c1ccc2ccccc2c1,inactive,–
CC1(C)[C@H](C=C(Cl)Cl)[C@H]1C(=O)OCc1cccc(Oc2ccccc2)c1,inactive,–
CCCCN(CCO)CCO,inactive,–
CC(C)(C)c1cccc(O)c1,inactive,–

Structure (SMILES),outcome,AC50
CC1=CC(C)C(C=O)C(C)C1 (stereo not given) (tested in a mixture with another compound),inactive,–
CCC(C)(CCCC(C)C)OC(C)=O (stereo not given),inactive,–
CCCCCC#CC(=O)OC,inactive,–
C/C=C(\C)C(=O)OC/C=C(\C)CCC=C(C)C,–,30.7 µM (active)
CCCCCC1C(=O)CCC1CC(=O)OC (stereo not given),inactive,–
CC/C=C\CCOC(C)OCC (stereo not given),inactive,–
CC(C)CCCC(C)(C)O,inactive,–
CC(=O)CC(=O)N(C)C,inactive,–
CC/C=C\CCCCO,inactive,–
CCCCCCC(O)CCOC(C)=O (stereo not given),inactive,–
C=COCC1CCC(COC=C)CC1 (stereo not given),inactive,–
C=C(C)C(=O)OCCC[Si](OC)(OC)OC,inactive,–
CC(CCO)CC(C)(C)C (stereo not given),inactive,–
C=CC(C)CCCC(C)(C)O (stereo not given),inactive,–
O=C1OCc2ccccc21,inactive,–
COc1ccccc1NC(=O)CC(C)=O,inactive,–
O=S(=O)(O)c1cc(S(=O)(=O)O)c2c(N=Nc3ccccc3)c(O)ccc2c1,inactive,–
CC(=O)C1=C(C)[C@@H]2C[C@@]3(C1)[C@H](C)CC[C@H]3C2(C)C,inactive,–
CCC(=O)OCC=Cc1ccccc1,inactive,–
C=C(C)CCCC(C)CCO (stereo not given),inactive,–
